# Biological target: DEXI
# Assay: pooled miR-30 sensor sort-seq; sequence = guide strand
# Details: shRNA
# Further: reference of the scale not given here.
row,Sequence,sensor-assay potency score (higher = more potent)
1,ATGTACTCCATGAGGAAGGCGT,-1.19
2,TCAAAGACGTCGAGCTCCGAGT,-0.796
3,TCAAACAGGAACCTCTCTGTTG,-0.754
4,TTCCTGTAAACATCCATCGCAG,-0.501

# Biological target: DGKE
# Assay: as above
# Details: shRNA
row,Sequence,sensor-assay potency score (higher = more potent)
1,TTTAATTCCATCTGCTTCCATT,-0.836
2,TTTGTTACTTGAACTTTCCATC,-0.49
3,TTGCACTAAACAATCTTTGGTT,0.42
4,TTGAACTTTCCATCGATCTAGT,0.305
5,TTGACAGCCACACTGCTGCTTG,0.0149
6,TGAACATGTATCTACTTGCGTG,-0.503
7,TTCTTGAGCATAATCTCCTTGC,-0.369
8,TTTTGGATGAACATGTATCTAC,-0.088
9,TTACTTGAACTTTCCATCGATC,-0.458
10,TTTGACAGTAATCATTTCCTTT,-0.513
11,TTAATTTGATCTTTCCACCCAC,0.385
